POLH inh – qHTS for Inhibitors of Polymerase Eta. DNA polymerase eta (Homo sapiens), Q9Y253. recombinant Pol eta, fluorescent DNA replication assay. Potency, µM (doses to about 114 µM), without a hit: at the top dose activity change, negative = inhibition, actives largely listed as inhibitors. 390,000 tested, 1.2% active. AID 588591, 2011; also: potency is read from the fitted curve at half-maximal effect; % is scaled to controls: 0 for no effect and ±100 for the full control effect
Target sequence (Q9Y253 whole entry, looked up): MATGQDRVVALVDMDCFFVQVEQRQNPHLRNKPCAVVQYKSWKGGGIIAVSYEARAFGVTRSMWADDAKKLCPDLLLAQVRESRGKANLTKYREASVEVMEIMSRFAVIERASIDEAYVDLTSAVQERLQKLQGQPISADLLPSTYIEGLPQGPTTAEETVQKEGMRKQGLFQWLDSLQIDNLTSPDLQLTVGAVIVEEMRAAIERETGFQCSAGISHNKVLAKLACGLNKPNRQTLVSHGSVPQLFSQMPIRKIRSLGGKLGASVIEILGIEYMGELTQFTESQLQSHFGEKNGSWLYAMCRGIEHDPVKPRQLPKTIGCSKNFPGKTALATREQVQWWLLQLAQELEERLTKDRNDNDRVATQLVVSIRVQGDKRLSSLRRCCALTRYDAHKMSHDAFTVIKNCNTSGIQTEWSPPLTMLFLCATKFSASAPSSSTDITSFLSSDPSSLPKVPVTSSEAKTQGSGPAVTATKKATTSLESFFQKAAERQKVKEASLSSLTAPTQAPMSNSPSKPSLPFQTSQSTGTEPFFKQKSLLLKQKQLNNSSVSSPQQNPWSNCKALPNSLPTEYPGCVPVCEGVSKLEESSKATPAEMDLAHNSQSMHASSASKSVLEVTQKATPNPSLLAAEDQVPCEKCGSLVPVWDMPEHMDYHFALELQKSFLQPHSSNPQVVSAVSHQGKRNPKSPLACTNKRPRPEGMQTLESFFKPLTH
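Pol eta (10 nM) was preincubated with compounds for 15 min at room temperature, after which fluorescent replication substrate (50 nM final) was added to start the reaction. Fluorescence was read kinetically at 0 and 10 min.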
Pol kappa inh – qHTS for Inhibitors of Polymerase Kappa; purified Pol kappa, fluorescent DNA synthesis assay, 10 min; 400,000 tested, 0.53% active; Potency, µM (titrated, usually from 107 µM), for the others: at the highest dose activity, negative = inhibition, usual class: inhibitors; AID 588579, 2011; also: potency is read from the fitted curve at half-maximal effect; % is scaled to controls: 0 for no effect and ±100 for the full control effect
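Kinetic fluorescence readout at 0 and 10 min followed reaction start with substrate at 50 nM final. Beforehand, enzyme (10 nM Pol kappa) stood 15 min with compound at room temperature; buffer-only wells were negative controls.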
PI5P4K alpha inh – qHTS for Inhibitors of phosphatidylinositol 5-phosphate 4-kinase (PI5P4K). 330,000 tested, 1.2% active. PI5P4Kalpha enzyme, ADP-Glo luminescence, 60 min; stronger effect = lower value. max response, %; active = max response of -50% or lower; inconclusive = between -30% and -50%; inactive = -30% or higher; also: value at the top dose of about 77 µM; % is scaled to controls: 0 for no effect and ±100 for the full control effect
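Enzyme plus substrate dispensed, test compounds pinned in, then ATP (5 microM final) added. After 60 min at RT, ADP-Glo reagent 1 for 45 min and reagent 2 for 30 min preceded luminescence imaging.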
WRN inhibitor – qHTS for Inhibitors of WRN Helicase; Bifunctional 3'-5' exonuclease/ATP-dependent helicase WRN (Homo sapiens), Q14191; WRN helicase unwinding, fluorescent forked duplex, kinetic; Potency, µM (highest dose often 114 µM), inactives show at the top dose activity change, negative = inhibition, actives largely listed as inhibitors; 360,000 tested, 0.46% active; also: potency is read from the fitted curve at half-maximal effect; % is scaled to controls: 0 for no effect and ±100 for the full control effect; nearly all actives have a fitted effect of over 55% in size
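WRN at 20 nM final was preincubated with compound for 15 min at room temperature; reaction started with 100 nM forked duplex oligonucleotide carrying fluorophore and quencher plus 2 mM ATP (final). Unwinding followed kinetically by red fluorescence (ex 525/em 598 nm).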
Pol iota inh – qHTS for Inhibitors of Polymerase Iota. 390,000 tested, 1% active. DNA polymerase iota (Homo sapiens), Q9UNA4. AID 588590, 2011. Pol iota fluorescent replication assay, 10 min. Potency, µM (top dose mostly 115 µM), inactives show top-dose activity, negative = inhibition, usual class: inhibitors; also: potency is read from the fitted curve at half-maximal effect
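Fluorescent replication assay read twice, at 0 min and 10 min after adding 50 nM (final) substrate. Enzyme (10 nM) and compounds were first incubated 15 min at room temperature; enzyme-free buffer wells were negative controls.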
Pol beta inh – qHTS Assay for Inhibitors of DNA Polymerase Beta. P06746. Pol beta primer extension/strand displacement, fluorescence kinetic. Potency, µM (highest dose often 114 µM), inactives show at the highest dose activity change, negative = inhibition, hits mostly inhibitors. 340,000 tested, 1.3% active. AID 485314, 2010; also: potency is read from the fitted curve at half-maximal effect; % is scaled to controls: 0 for no effect and ±100 for the full control effect
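Values derive from four-parameter Hill fits of normalized kinetic data: reads at 0 and 10 min following addition of 50 nM substrate to 10 nM Pol beta preincubated 15 min with compound.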
Numbers without * were called inactive; [ ] = another dose, or the depositor's remark. Most compounds without a hit are left out; they make up all but 2.8% or so of the library. Unless noted, calls follow the shape of the dose curve; as a rule, active = well fitted curve in the direction sought with a large enough effect; inconclusive = small, poorly fitted or top-dose-only effect, or another doubt; inactive = no such curve, though single readings can be large; an effect the other way counts as inactive or inconclusive.

How did CC1CCc2c(sc3nnn(CC(=O)Nc4c(C(C)C)cccc4C(C)C)c(=O)c23)C1 (stereo unspecified) do in these assays?
POLH inh: -3%; Pol kappa inh: -28%; Pol iota inh: 7%; Pol beta inh: -23%

How did O=C1C[C@H](c2ccccc2)Oc2cc(O)cc(O)c21 do in these assays?
Pol kappa inh: -3%[19.4 µM]

What do the screens show for `Cc1cc(C)c(NC(=O)c2ccc3c(c2)NC(=O)C(C)S3)c(C)c1` (stereo unspecified)?
POLH inh: -23%; Pol kappa inh: -8%; PI5P4K alpha inh: -2; WRN inhibitor: -2%; Pol iota inh: 54%

Results for CN(C)c1cccc(C(=O)N/N=C/c2ccccc2F)c1 ?
POLH inh: -19%; Pol kappa inh: -5%; PI5P4K alpha inh: 3; WRN inhibitor: -2%; Pol iota inh: 21%; Pol beta inh: -11%

What do the screens show for `CCS(=O)(=O)C1=NN2C(=N)/C(=C\c3ccc(OC(=O)c4ccco4)c(OC)c3)C(=O)N=C2S1`?
POLH inh: 79µM*; Pol kappa inh: -30%; PI5P4K alpha inh: -57*; WRN inhibitor: -26%; Pol iota inh: inconclusive; Pol beta inh: -25%

How did O=C(Nc1ccc(-c2n[nH]c(=S)o2)cc1)c1ccccc1Br do in these assays?
POLH inh: -11%; Pol kappa inh: 3%; PI5P4K alpha inh: -57*; WRN inhibitor: -1%; Pol iota inh: 18%; Pol beta inh: 16%

How did N#Cc1c(NC(=O)CCC(=O)O)sc2c1CCCCC2 do in these assays?
POLH inh: inconclusive; Pol kappa inh: -13%; PI5P4K alpha inh: -74*; WRN inhibitor: -30%; Pol iota inh: inconclusive; Pol beta inh: -10%

How did CC(=O)OCC(NC(=O)C(Cc1ccccc1)NC(=O)OC(C)(C)C)C1OC(n2cc(F)c(=O)[nH]c2=O)C(OC(C)=O)C1OC(C)=O (stereo unspecified) do in these assays?
Pol kappa inh: 2%; Pol iota inh: -14%

How did CCc1ccc(N=C2NC(=O)CC(C(=O)Nc3ccc(OC)cc3)S2)cc1 (stereo unspecified) do in these assays?
POLH inh: inconclusive; Pol kappa inh: -17%; Pol iota inh: -8%; Pol beta inh: 18µM*

How did CSc1cccc(NS(=O)(=O)c2ccc3[nH]cc(C(=O)N4CCCC4)c(=O)c3c2)c1 do in these assays?
POLH inh: inconclusive; Pol kappa inh: -8%; Pol iota inh: -25%; Pol beta inh: -11%

What do the screens show for `O=C(O)CN1C(=O)/C(=C\c2cn(-c3ccccc3)nc2-c2ccccc2)SC1=S`?
POLH inh: 13%; Pol kappa inh: -22%; PI5P4K alpha inh: inconclusive; WRN inhibitor: -27%; Pol iota inh: inconclusive; Pol beta inh: inconclusive

How did CC1=C(O)C(=O)C(C2=C(O)C(=O)C(C)=C(O)C2=O)=C(O)C1=O do in these assays?
POLH inh: -2%; Pol kappa inh: inconclusive; PI5P4K alpha inh: inconclusive; WRN inhibitor: -2%; Pol iota inh: 13%

What do the screens show for `O=C(Nc1ccc(-c2n[nH]c(=S)o2)cc1)c1ccccc1`?
POLH inh: -21%; Pol kappa inh: 2%; PI5P4K alpha inh: -63*; WRN inhibitor: -8%; Pol iota inh: 0%; Pol beta inh: 15%

What do the screens show for `CN(C)C(=O)c1ccc(N=Nc2c(O)c3ccccc3[nH]c2=O)cc1`?
POLH inh: -15%; Pol kappa inh: -15%; PI5P4K alpha inh: -76*; WRN inhibitor: 1%; Pol iota inh: 10%

How did CCOC(=O)c1sc(NC(=O)C2CC=CCC2C(=O)O)nc1C (stereo unspecified) do in these assays?
POLH inh: 79µM*; Pol kappa inh: -6%; WRN inhibitor: -16%[57.1 µM]; Pol iota inh: inconclusive; Pol beta inh: 45µM*

What do the screens show for `Cc1ccc(Cl)cc1NC(=O)CCCn1c(=O)c2cccn2c2ccccc21`?
POLH inh: -14%; Pol kappa inh: -8%; Pol iota inh: inconclusive; Pol beta inh: 2%

Results for CCc1nc2cccnc2n1-c1ccc(CC(=O)NCCOC)cc1 ?
POLH inh: -5%; Pol kappa inh: -1%; PI5P4K alpha inh: 0; WRN inhibitor: -7%; Pol iota inh: 5%; Pol beta inh: 22%

What do the screens show for `CN(C)c1ccc(CNC(=O)CCS(=O)(=O)c2ccc3c(c2)n(C)c(=O)c(=O)n3C)cc1`?
POLH inh: -16%; Pol kappa inh: 0%; PI5P4K alpha inh: -8; WRN inhibitor: -10%; Pol iota inh: 5%; Pol beta inh: 25µM*

Results for Cc1ccc(/C(=N/Nc2nc3ccccc3s2)C2=C(O)c3ccccc3C2=O)cc1 ?
POLH inh: inconclusive; Pol kappa inh: -3%; PI5P4K alpha inh: -81*; WRN inhibitor: -1%; Pol iota inh: 164%; Pol beta inh: 3%

Results for Cc1ccc(-c2nnn(CC(=O)Nc3ccc(S(=O)(=O)N4CCC(C)CC4)cc3)n2)cc1 ?
POLH inh: inconclusive; Pol kappa inh: -40%; PI5P4K alpha inh: -1; WRN inhibitor: -20%; Pol iota inh: inconclusive; Pol beta inh: 35µM*

What do the screens show for `CCOC(=O)NC(=O)/C(C#N)=N\Nc1cccc(Cl)c1`?
POLH inh: 9%; Pol kappa inh: inconclusive; PI5P4K alpha inh: -12; WRN inhibitor: -19%; Pol iota inh: 17%; Pol beta inh: -6%

What do the screens show for `O=C1c2ccccc2C(=O)N1CCc1ccccc1`?
POLH inh: -9%; Pol kappa inh: 1%; PI5P4K alpha inh: -12; WRN inhibitor: -16%; Pol iota inh: 133%

How did Cc1cc2c(cc1C)NC(=O)C(C)CN2 (stereo unspecified) do in these assays?
POLH inh: -3%; PI5P4K alpha inh: -22; WRN inhibitor: 2%

What do the screens show for `COc1ccc2nc(NC(=O)c3ccccc3C(=O)O)sc2c1`?
POLH inh: -8%; Pol kappa inh: 11%; PI5P4K alpha inh: -6; WRN inhibitor: 4%; Pol iota inh: 10%; Pol beta inh: 45%

Results for Cc1ccc(-c2[nH]c3cc(C(=O)NCCCn4ccnc4)ccc3c(=O)c2O)cc1 ?
POLH inh: -9%; Pol kappa inh: -4%; PI5P4K alpha inh: -4; WRN inhibitor: -22%; Pol iota inh: 79µM*; Pol beta inh: 0%

What do the screens show for `COc1ccccc1OCCC(=O)OCC(=O)Nc1ccc(Br)cc1F`?
POLH inh: -12%; Pol kappa inh: -8%; PI5P4K alpha inh: -6; WRN inhibitor: -26%; Pol iota inh: 76%; Pol beta inh: 7%

Results for O=c1oc2ccccc2c2c1C1O[C@](c3ccsc3)(Cc3c1ccc1ccccc31)O2 ?
Pol beta inh: 13µM*

From PubChem BioAssay
